Bioassay records deposited in PubChem BioAssay by Center for Chemical Genomics, University of Michigan.
Dicer inh: human Dicer pre-microRNA cleavage inhibition | cat-ELCCA pre-miR-21 Dicer processing, chemiluminescence; hits give high values | z-score at 25 µM | 6% of 47,000 active; in the data active means z-score above about 3, passing the limit was not always enough;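 further: plate controls were vehicle for no effect and no enzyme for full effect; higher signal means more uncleaved substrate so more Dicer inhibition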
An asterisk follows results filed as active. Many of the other results were omitted from the sample, so hits are more common in it than they were.

SMILES	Dicer inh
CC1=CCC2C(=O)N(c3ccccc3O)C(=O)C2C1 (configuration not stated)	-0.99
CCOC(=O)Nc1nc2ccc(C)cc2[nH]1	-0.64
CCc1nnc(NC(=S)NC(=O)c2ccccc2)s1	-0.73
O=c1c2c(nc(NCCCO)n1-c1ccccc1)-c1ccccc1CC21CCCC1	0.32
CCS(=O)(=O)n1nc(-c2ccco2)nc1SCc1ccccc1	2.9
O=S(=O)(c1ccc(NC(=S)N/N=C/c2ccccn2)cc1)N1CCCCC1	4.2*
O=C(Nc1cccc(Cl)c1)N1CCN(c2nsc3ccccc23)CC1	-0.99
COCCCNC1=C(C#N)C(=O)NC(c2cccs2)S1 (configuration not stated)	3.1*
CCCN1CN=C(NS(=O)(=O)c2ccc(C)cc2)NC1	0.67
CCCCCCc1c(O)nc(SCCN(C)C)[nH]c1=O	0.69
O=C(Cn1cnc([N+](=O)[O-])n1)OCCCc1ccccc1	3.5*
CCn1c(NCCSc2nc3ccccc3n2C)nc2ccccc21	-0.11
Cc1ccc(C(C)C)c(OCCN2C(=O)C(=O)c3cc(C)ccc32)c1	-0.65
Cc1nc(N=Nc2ccc(S(=O)(=O)O)cc2S(=O)(=O)O)c(COP(=O)(O)O)c(C=O)c1O	3.1*
CCOC(=O)c1cnn(C(N)=S)c1N	-0.37
COC(=O)c1ccc(CSc2nnc(-c3ccc(C(F)(F)F)cc3)n2Cc2ccco2)o1	0.44
O=C(Nc1ccc(Cl)cc1)c1cc2n(n1)C(C(F)(F)F)CC(c1ccco1)N2 (configuration not stated)	1.4
CCN(CCS(=O)(=O)c1ccccc1)S(=O)(=O)c1ccc(Cl)cc1	-4.4
CCOC(=O)C1(C)C(Br)=C(Nc2ccc(Cl)cc2)C(=O)N1c1ccccc1 (configuration not stated)	1.2
Cc1ccc(C(C)NC(=S)Nc2ccc(Cl)cc2)c(C)c1 (configuration not stated)	-0.11
Nc1ccc2oc(-c3cccc(-c4nc5cc(N)ccc5o4)n3)nc2c1	-4.8
COc1ccc(OC)c(C2Oc3c(OC)cccc3C3CC(c4ccccc4O)=NN32)c1 (configuration not stated)	0.8
CN(C)c1ccc(O)c2c1CC1CC3[C@@H](N(C)C)C(=O)C(C(N)=O)=C(O)[C@]3(O)C(=O)C1=C2O (some centres not stated)	6.1*
CC1(C)NC(=O)N(CC(O)COc2ccccc2)C1=O (configuration not stated)	-1.3
CC(C)(C)OC(=O)N1CCCC[C@@H]1C(=O)O	0.46
SMILES	Dicer inh
COCCCN=C(Nc1cc(C)c(C)cc1C)SC	3.9*
COC(=O)c1sccc1OS(=O)(=O)c1cc([N+](=O)[O-])ccc1C	-5.5
CCOC(=O)c1cc2ccccc2c(=O)s1	0.03
O=C(CSc1nc(O)cc(=O)n1-c1ccccc1F)N1CCc2ccccc21	5.5*
CCNC(=O)N(c1ccccc1)c1ccccc1	0.55
Cn1c(NCc2ccccn2)nc2c1c(=O)n(Cc1cccc(Br)c1)c(=O)n2C	-0.09
CC(C)c1ccc(NC(=O)Nc2csc(Cc3c(Cl)cccc3Cl)n2)cc1	1.4
COc1ccc(-c2c(C(F)(F)F)oc3cc(OC(=O)c4ccncc4)ccc3c2=O)cc1OC	1.5
CN1c2ccccc2N(C)C1c1ccccc1	-1.6
CN=C(Nc1ccc(C)cc1C)SC	0.13
CCN1C(=O)C2(/C(=C(/O)c3ccc(F)cc3)C(=O)C(=O)N2CCN2CCOCC2)c2ccccc21 (configuration not stated)	5.7*
Cc1cscc1S(=O)(=O)c1ccc(Cl)cc1	-1.3
O=C(Nc1ccc2oc(-c3ccc(F)cc3)nc2c1)c1ccc([N+](=O)[O-])o1	3*
CC(C)N(Cc1ccccc1)C(=O)c1c(F)cccc1Cl	-0.84
COc1ccccc1-c1nnc2ccc3ccccc3n12	3*
COC(=O)C1=C(C)NC(C)=C(C(=O)OCC(C)C)C1c1ccccc1[N+](=O)[O-] (configuration not stated)	3.9*
COc1ccc(C2CC(=O)C3=C(C2)Nc2ccccc2NC3c2ccc(OC(C)=O)cc2)cc1OC (configuration not stated)	-0.1
COC(=O)c1cscc1N1C(=O)c2nccnc2C1=O	2.3
COC(=O)c1sccc1Oc1ccc(Cl)cc1N1C(=O)CCC1=O	1.5
O=c1cc(O)c2c(=O)n(-c3ccccc3)c(-c3ccccc3)cc2o1	0.34
O=C(NNC(=S)NC(=O)C1CC1)c1cccc([N+](=O)[O-])c1	-0.9
CC(C)Sc1c(Cl)cccc1[N+](=O)[O-]	-0.36
CO/N=C(\C(=O)N[C@@H]1C(=O)N2C(C(=O)OC(C)OC(C)=O)=C(COC(N)=O)CS[C@H]12)c1ccco1 (some centres not stated)	-0.74
COC(=O)CSc1ccc([N+](=O)[O-])c(SCC(=O)OC)n1	-0.81
COC(=O)C(C)(C)S(=O)(=O)c1ccc(C(F)(F)F)cn1	-0.28
SMILES	Dicer inh
Cc1ccc(C2C3=C(CCCC3=O)Nc3ncnn32)cc1 (configuration not stated)	1.1
CSC1=NC=C(C#N)C2=NC(C)(c3cc(Cl)cc(Cl)c3)NN12 (configuration not stated)	-1.6
CCCCC1(CNc2ccc(C)c([N+](=O)[O-])c2)C(=O)N(c2ccccc2)N(c2ccccc2)C1=O	2.2
O=C1CCCc2c1ccc1c3c(ccc21)C(=O)CCC3	-0.13
CC(C)C(=O)Nc1c(C(=O)c2ccccc2)oc2ccccc12	-0.29
COc1cccc(C2C(C(=O)OCC3CCCO3)=C(C)NC3=C2C(=O)CC(C)(C)C3)c1OC (configuration not stated)	5.4*
Cc1c(C(=O)O)ccc2c1NC(c1ccc(C(C)C)cc1)C1CC=CC21 (configuration not stated)	3.4*
CC(=O)Nc1ccc(NC(=O)CCCC(=O)O)cc1	-2.4
N=C(N)SCc1ccc(F)cc1	0.2
C=CCOc1cccc(C(Nc2cc(C)ccn2)c2ccc3cccnc3c2O)c1 (configuration not stated)	8.3*
Cc1ccc(C(=O)NC2(NCCc3ccc(Cl)cc3)C(=O)c3ccccc3C2=O)cc1	1.8
COC(=O)c1ccc(-c2cccs2)nc1C	-0.08
COc1ccc(-c2noc(COc3cccc(C)c3C)n2)cc1OC	0.45
O=C(O)CCC(=O)N1c2ccccc2NC2=C(C(=O)CC(c3ccc(F)cc3)C2)C1c1cccs1 (configuration not stated)	-1.8
O=C1SC(Nc2cccc(Br)c2)C(=O)N1c1ccccc1 (configuration not stated)	58
Cc1ccc2nc(-c3sc4ccccc4c3C)cn2c1	-3.5
COc1ccc(/C(O)=C2\C(=O)C(=O)N(CCN(C)C)C2c2ccccc2F)cc1 (configuration not stated)	3.4*
COc1ccc(N=Nc2c(O)c(O)cc3ccccc23)cc1	2.3
COc1ccc(C2CC(C(F)(F)F)n3ncc(C(N)=O)c3N2)cc1 (configuration not stated)	0.95
